Results from the supplement of paper PMC12494721.

Tests used:
Conditions in all cases: 20 µM; incubation time: 27 h, anaerobic, 37 °C;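 for the amine columns active = adjusted P below 0.05 in both replicates with a change the same way and a mean fold change under 0.8 or over 1.25; inactive = the rest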
[1] = tested on: Clostridium sporogenes DSM 1664; assay: growth (OD595) fold change vs plate DMSO controls (fold change (ratio)); higher = more growth
Outline: (§1)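 The 96-well mGAM cultures had been kept anaerobic for 27 h at 37 °C before being shaken and read at 595 nm. Blank subtraction, compound background correction with 20 µM compound solutions in water, and a calibration factor of 5 turned the readings into OD. Growth is given as the fold change versus the median of plate DMSO controls. Fold changes above 1.5 were set to NA, and the values are means of 2 biological replicates.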

Escherichia coli IAI1 [2] = assay: as above
Outline: as §1

[3] = tested on: Klebsiella aerogenes DSM 30053; assay: as above
Outline: as §1

[4] = tested on: Ruminococcus gnavus DSM 108212; assay: as above
Outline: as §1

[5] = tested on: Klebsiella aerogenes DSM 30053; assay: fold change of Histamine concentration vs plate DMSO controls (fold change (ratio)); higher = more amine produced, active = hit call of the paper (significant change in both replicates, either direction)
Outline: (§2)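 Amine values are fold changes relative to DMSO-only wells on the same plate. They derive from 27 h, 37 °C anaerobic mGAM cultures of four gut bacterial strains in 80 µL wells, dosed at 20 µM final, or 50 µM final for sweeteners. Extraction of the whole culture, LC–triple-quadrupole MS in dynamic MRM mode, external calibration curves and within-batch drift correction were used, with 2 biological replicates averaged.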

[6] = tested on: Clostridium sporogenes DSM 1664; assay: fold change of Tryptamine concentration vs plate DMSO controls (fold change (ratio)); higher = more amine produced, active = hit call of the paper (significant change in both replicates, either direction)
Outline: as §2

[7] = tested on: Ruminococcus gnavus DSM 108212; assay: as above
Outline: as §2

Escherichia coli IAI1 [8] = assay: fold change of Putrescine concentration vs plate DMSO controls (fold change (ratio)); higher = more amine produced, active = hit call of the paper (significant change in both replicates, either direction)
Outline: as §2

[9] = tested on: Klebsiella aerogenes DSM 30053; assay: as above
Outline: as §2

Escherichia coli IAI1 [10] = assay: fold change of Cadaverine concentration vs plate DMSO controls (fold change (ratio)); higher = more amine produced, active = hit call of the paper (significant change in both replicates, either direction)
Outline: as §2

[11] = tested on: Klebsiella aerogenes DSM 30053; assay: as above
Outline: as §2

[12] = tested on: Ruminococcus gnavus DSM 108212; assay: fold change of 2-Phenylethylamine concentration vs plate DMSO controls (fold change (ratio)); higher = more amine produced, active = hit call of the paper (significant change in both replicates, either direction)
Outline: as §2

Structure (SMILES)	growth [1]	growth (Escherichia coli IAI1 [2])	growth [3]	growth [4]	fold change of Histamine concentration [5]	fold change of Tryptamine concentration [6]	fold change of Tryptamine concentration [7]	fold change of Putrescine concentration (Escherichia coli IAI1 [8])	fold change of Putrescine concentration [9]	fold change of Cadaverine concentration (Escherichia coli IAI1 [10])	fold change of Cadaverine concentration [11]	fold change of 2-Phenylethylamine concentration [12]
CC[C@@H](C(N)=O)N1CCCC1=O [Levetiracetam]	1.02	1.01	1.08	0.829	0.827 (inactive)	1.06 (inactive)	1.07 (inactive)	1.06 (inactive)	0.951 (inactive)	1.02 (inactive)	1.05 (inactive)	1.07 (inactive)
N#CCNC(=O)c1cnccc1C(F)(F)F	1.08	1	0.999	1.12	1.02 (inactive)	1 (inactive)	1 (inactive)	1.01 (inactive)	1.01 (inactive)	1.03 (inactive)	0.997 (inactive)	0.951 (inactive)
CC(Oc1ccc(Oc2ncc(C(F)(F)F)cc2Cl)cc1)C(=O)O (stereo not drawn)	1.02	1.03	1.01	0.977	0.989 (inactive)	0.943 (inactive)	0.974 (inactive)	1.05 (inactive)	0.988 (inactive)	1.04 (inactive)	0.981 (inactive)	0.982 (inactive)
N#C/N=C1\SCCN1Cc1ccc(Cl)nc1	1.01	0.969	0.996	1	0.995 (inactive)	1 (inactive)	1 (inactive)	1.04 (inactive)	0.994 (inactive)	0.991 (inactive)	1 (inactive)	1.03 (inactive)
C[C@H](N)[C@H](O)c1ccc(O)c(O)c1 [Levonordefrin]	1.11	0.971	1	0.976	0.953 (inactive)	1.04 (inactive)	1.07 (inactive)	0.904 (inactive)	0.981 (inactive)	0.962 (inactive)	1.01 (inactive)	1.14 (inactive)
CCCC(C)(COC(N)=O)COC(=O)NC(C)C (stereo not drawn) [Carisoprodol]	1.03	1.01	1.01	0.919	1.03 (inactive)	1.01 (inactive)	1.02 (inactive)	1.02 (inactive)	1 (inactive)	1.02 (inactive)	1 (inactive)	1.05 (inactive)
Cc1c(COC(=O)[C@@H]2[C@H](/C=C(\Cl)C(F)(F)F)C2(C)C)cccc1-c1ccccc1 (racemic)	1.05	1.09	0.978	1.13	1.02 (inactive)	0.975 (inactive)	1.03 (inactive)	1 (inactive)	0.953 (inactive)	0.864 (inactive)	0.989 (inactive)	1.07 (inactive)
C#C[C@]1(O)CC[C@H]2[C@@H]3CCC4=CC(=O)CC[C@]4(C)[C@H]3CC[C@@]21C [Ethisterone]	0.939	1.07	1.01	0.986	1.05 (inactive)	1.02 (inactive)	1 (inactive)	1.03 (inactive)	1.04 (inactive)	0.988 (inactive)	0.997 (inactive)	1.04 (inactive)
CC(C)OC(=O)Nc1cccc(Cl)c1	1.05	1.04	1.05	0.957	0.972 (inactive)	0.989 (inactive)	1.02 (inactive)	0.987 (inactive)	0.984 (inactive)	0.927 (inactive)	1.01 (inactive)	1.06 (inactive)
CC(C)=CC1C(C(=O)OCc2cccc(Oc3ccccc3)c2)C1(C)C (stereo not drawn) [Phenothrin]	0.963	1.02	1.05	1.06	0.924 (inactive)	1.02 (inactive)	1.05 (inactive)	1.07 (inactive)	1.02 (inactive)	1.03 (inactive)	1.01 (inactive)	1.06 (inactive)
O=[N+]([O-])O[C@@H]1CO[C@H]2[C@@H]1OC[C@@H]2O [Isosorbide mononitrate]	0.988	0.984	1.07	1.31	0.975 (inactive)	0.938 (inactive)	0.984 (inactive)	0.959 (inactive)	1.05 (inactive)	0.975 (inactive)	1.04 (inactive)	0.946 (inactive)
N#CC(CCc1ccc(Cl)cc1)(Cn1cncn1)c1ccccc1 (stereo not drawn)	1.11	1.08	0.94	1.14	0.476 (inactive)	0.979 (inactive)	1.04 (inactive)	1.07 (inactive)	0.482 (inactive)	0.972 (inactive)	0.478 (inactive)	1.08 (inactive)
CCc1nn(C)c(C(=O)NCc2ccc(Oc3ccc(C)cc3)cc2)c1Cl	0.969	1.02	1.01	1.17	0.963 (inactive)	0.927 (inactive)	1.02 (inactive)	0.947 (inactive)	1 (inactive)	1.01 (inactive)	0.998 (inactive)	1.04 (inactive)
NC(=O)OCCCc1ccccc1 [Phenprobamate]	0.892	0.995	0.992	0.943	0.97 (inactive)	0.987 (inactive)	0.96 (inactive)	1.34 (inactive)	0.99 (inactive)	0.952 (inactive)	0.984 (inactive)	0.943 (inactive)
